Measurements: PubChem BioAssay (Tox21)
Records with an inconclusive call do not appear. Values without a mark were called inactive. Activity calls are given as the source filed them. Calls come from the whole dose curve; as a rule, active = well fitted cell-killing curve with a large enough effect in the repeat runs; inconclusive = weak or mixed curves, or effect the other way; inactive = flat fitted curve, though single readings scatter.

test: qHTS RealTime-Glo MT Cell Viability Assay in HEK293 cells - 16 hour (AID 1224872); conditions: RealTime-Glo luminescence; series mostly up to 76.8 µM; activity change, negative = cytotoxicity: at the top concentration; note: nearly all actives have a fitted effect of over 50% in size; for activity change, negative = cytotoxicity: top concentration of the series differs between compounds
Description: National Center for Advancing Translational Sciences [NCATS]
NIH Chemical Genomics Center [NCGC]
U.S. Environmental Protection Agency [EPA]
National Institutes of Environmental Health Sciences [NIEHS]
National Toxicology Program [NTP]
U.S. Food and Drug Administration [FDA]
Measure of cell viability is critical in the cell-base assay. Analysis of cell viability is necessary for the characterization of cell responses to cytotoxic drugs and environmental stress. A RealTime-Glo MT Cell Viability Assay to monitor cell viability in real time of continues cell culture during 40 hours of compound treatment was used to screen Tox21 10K library compounds in Hek293 cells. The RealTime-Glo MT Cell Viability Assay is a nonlytic, homogeneous, bioluminescent method to measure cell viability in real time using a simple, plate-based method. The assay involves adding NanoLuc luciferase and a cell-permeant prosubstrate to cells in culture. Viable cells reduce the proprietary prosubstrate to generate a substrate for NanoLuc luciferase. This substrate diffuses from cells into the surrounding culture medium, where it is rapidly used by the NanoLuc Enzyme to produce a luminescent signal. The signal correlates with the number of viable cells, making the assay well suited for cytotoxicity studies.
Tox21 Assay Protocol Summary:
The mixture of Hek293 cell suspension and reagents were dispensed at 600cells/6 ul/well in 1536-well tissue culture treated black solid bottom plates using a Multidrop dispenser. After the assay plates were incubated at a 37 C/5% CO2 incubator for 5 hours, 23 nL of compounds dissolved in DMSO, positive and negative controls was transferred to the assay plate by a pintool work station. The plates were incubated at 37 C for 40 hours. The luminescence intensity were measured at 0h, 8h, 16h, 24h, 32h and 40h time points using ViewLux plate reader during compound treatment.
% is set by controls: 0 for no effect and ±100 for the full control effect; potency is the fitted concentration of half-maximal effect.

Going from `O=C1c2ccccc2C(=O)N1CCl` to `CC(=O)c1ccc2c(c1)Cc1ccccc1-2`, the “activity change, negative = cytotoxicity” value rises from 1.59% to 4.9%.

Going from `C=C(C)C(=O)OCc1ccccc1` to `O=C(OCc1ccccc1)C(=O)OCc1ccccc1`, the “activity change, negative = cytotoxicity” value falls from 6.11% to -4.75%.

Compared with `CCCCCCCCC1CCC(=O)O1` (stereo not given), `CCCCCCCCC(=O)Cl` is higher in “activity change, negative = cytotoxicity” value: 1.29% for the first, 8.46% for the second.

Going from `O=C(O)c1cc(Cl)cc([N+](=O)[O-])c1Cl` to `O=C(O)Cc1ccc(Cl)cc1Cl`, the “activity change, negative = cytotoxicity” value falls from 14.1% to 13.1%.

First: CC(C)(C)OC(=O)c1ccc(O)cc1
Second: CC(C)(C)NC(N)=O
The “activity change, negative = cytotoxicity” value of the first is lower: -19.4% for the first, 8.93% for the second.

Compared with `C=C(C)C1CCC(C)(O)CC1` (stereo not given), `CCCCNC1CC(C)(C)NC(C)(C)C1` is higher in “activity change, negative = cytotoxicity” value: -0.878% for the first, 3.21% for the second.

Compared with `CCCCCCCCOS(=O)(=O)O`, `CCCCCCCCCC(C)=O` is lower in “activity change, negative = cytotoxicity” value: 20.8% for the first, 11.9% for the second.

Compared with `CC1COc2ccccc2N1` (stereo not given), `OCCN(CCO)c1cccc(Cl)c1` is lower in “activity change, negative = cytotoxicity” value: 2.48% for the first, 0.803% for the second.

Compared with `COC(=O)CCCCCCCC(=O)OC`, `C=C(C)C(=O)OCC(C)(C)COC(=O)C(=C)C` is lower in “activity change, negative = cytotoxicity” value: 17.1% for the first, 7.63% for the second.

First: Nc1ccc([N+](=O)[O-])c(N)c1
Second: COc1cc(N)ccc1C
The “activity change, negative = cytotoxicity” value of the first is lower: -1.61% for the first, 4.15% for the second.

Compared with `COc1ccc(OC)c(Cl)c1`, `COc1ccc(Br)c(C)c1` is lower in “activity change, negative = cytotoxicity” value: 15.5% for the first, 3.84% for the second.

Compared with `CC1=CCC(C(C)C)=CC1`, `C=C(C)C(=O)OCCOP(=O)(O)OCCOC(=O)C(=C)C` is lower in “activity change, negative = cytotoxicity” value: -3.01% for the first, -3.42% for the second.

Compared with `CO[C@@H]1[C@@H](OC(N)=O)[C@@H](O)[C@H](Oc2ccc3c(O)c(NC(=O)c4ccc(O)c(CC=C(C)C)c4)c(=O)oc3c2C)OC1(C)C`, `COc1ccc(-c2cc(=O)c3c(O)cc(O[C@@H]4O[C@H](CO[C@@H]5O[C@@H](C)[C@H](O)[C@@H](O)[C@H]5O)[C@@H](O)[C@H](O)[C@H]4O)cc3o2)cc1O` is higher in “activity change, negative = cytotoxicity” value: 1.91% [at 35.3 µM] for the first, 7.8% [at 35.3 µM] for the second.

Compared with `C[C@H](N)[C@H](O)c1cccc(O)c1`, `Cc1cc(NC(=O)C2=C(O)c3ccccc3S(=O)(=O)N2C)no1` is higher in “activity change, negative = cytotoxicity” value: 4.89% [at 35.3 µM] for the first, 4.95% [at 35.3 µM] for the second.

First: Cc1ccsc1/C=C/C1=NCCCN1C
Second: CCCN1C[C@H](CSC)C[C@@H]2c3cccc4[nH]cc(c34)C[C@H]21
The “activity change, negative = cytotoxicity” value of the first is higher: 0.699% [at 35.3 µM] for the first, -1.48% [at 35.3 µM] for the second.

First: CC(S)C(=O)NCC(=O)O (stereo not given)
Second: CCOc1cc(NC(C)=O)ccc1C(=O)OC
The “activity change, negative = cytotoxicity” value of the first is higher: 14.3% [at 35.3 µM] for the first, -0.329% [at 35.3 µM] for the second.

First: CC(=O)Nc1ccc(S(=O)(=O)Nc2ccc([N+](=O)[O-])cc2)cc1
Second: Nc1ccc(S(=O)(=O)Nc2ccc(Cl)nn2)cc1
The “activity change, negative = cytotoxicity” value of the first is lower: -0.245% [at 35.3 µM] for the first, 3.61% [at 35.3 µM] for the second.

First: CC(C)NCC(O)COc1ccc(COCCOC(C)C)cc1 (stereo not given)
Second: O=C(OCC1(COC(=O)c2cccnc2)CCCC(COC(=O)c2cccnc2)(COC(=O)c2cccnc2)C1O)c1cccnc1
The “activity change, negative = cytotoxicity” value of the first is lower: -2.27% [at 35.3 µM] for the first, 3.9% [at 35.3 µM] for the second.

Compared with `O=C(O)Cc1cn(-c2ccccc2)nc1-c1ccc(Cl)cc1`, `FC(F)(F)c1ccccc1-n1ccnc1` is lower in “activity change, negative = cytotoxicity” value: 5.72% [at 35.3 µM] for the first, 1.2% [at 35.3 µM] for the second.

With `CCOc1cc([N+](=O)[O-])c(OCC)cc1N1CCOCC1` the Potency was 19.5 µM (active).

For `N[C@@H](CCC(=O)N[C@@H](CS)C(=O)NCC(=O)O)C(=O)O`, the activity change, negative = cytotoxicity was 9.65% [at 15.8 µM].
